# In article PMC8384837, “Expanding the binding specificity for RNA recognition by a PUF domain”:
# What was measured:
# Assay in all cases: yeast three-hybrid, YBZ-1, SC-Leu-His + 0.5 mM 3-AT, 4 days
# Details in all cases: tags: N-Gal4 AD-HA kept; label: inside an RPR1-promoter hybrid RNA with tandem MS2 sites; ssRNA
# PUM1 PUF domain R1-TMR = PUM1 PUF domain R1-TMR (Homo sapiens, UniProt Q14671 828-1176, S863T;R864M;Q867R)
# Procedure, shortened: (§1)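 The interaction score is the logarithmic change in variant frequency from input to selection. It uses log2, with a pseudocount of 1 for absent variants, and frequencies came from PCR-amplified, Illumina-sequenced repeat regions. The libraries were Pumilio-1 PUF domains randomized at the three base-contacting residues per repeat, co-expressed with matching RNA elements in strain YBZ-1 (LexA–MS2 coat fusion, HIS3 reporter). Plating lasted four days on SC-Leu (input) or SC-Leu-His + 0.5 mM 3-AT (selection).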
# PUM1 PUF domain R1-GCR = PUM1 PUF domain R1-GCR (Homo sapiens, UniProt Q14671 828-1176, S863G;R864C;Q867R)
# Procedure, shortened: as §1
# PUM1 PUF domain R8-RHI = PUM1 PUF domain R8-RHI (Homo sapiens, UniProt Q14671 828-1176, N1122R;Y1123H;Q1126I)
# Procedure, shortened: as §1
# PUM1 PUF domain R5-RGP = PUM1 PUF domain R5-RGP (Homo sapiens, UniProt Q14671 828-1176, C1007R;R1008G;Q1011P)
# Procedure, shortened: as §1
# PUM1 PUF domain R5-FKR = PUM1 PUF domain R5-FKR (Homo sapiens, UniProt Q14671 828-1176, C1007F;R1008K;Q1011R)
# Procedure, shortened: as §1
# PUM1 PUF domain R5-KND = PUM1 PUF domain R5-KND (Homo sapiens, UniProt Q14671 828-1176, C1007K;R1008N;Q1011D)
# Procedure, shortened: as §1
# PUM1 PUF domain R6-VYG = molecular target: T1, PUM1 PUF domain R6-VYG (Homo sapiens, UniProt Q14671 828-1176, N1043V;Q1047G)
# T1 sequence: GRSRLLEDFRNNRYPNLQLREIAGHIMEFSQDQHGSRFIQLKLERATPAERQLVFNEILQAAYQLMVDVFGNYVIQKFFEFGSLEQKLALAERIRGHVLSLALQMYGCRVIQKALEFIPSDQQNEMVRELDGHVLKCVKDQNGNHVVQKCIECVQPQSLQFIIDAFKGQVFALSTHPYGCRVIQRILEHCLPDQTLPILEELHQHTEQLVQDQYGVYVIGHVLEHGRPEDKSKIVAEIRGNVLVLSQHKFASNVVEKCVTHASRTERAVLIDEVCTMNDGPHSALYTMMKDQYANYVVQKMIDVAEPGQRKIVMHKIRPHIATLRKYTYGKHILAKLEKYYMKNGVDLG
# Procedure, shortened: as §1
# PUM1 PUF domain R7-RSN = PUM1 PUF domain R7-RSN (Homo sapiens, UniProt Q14671 828-1176, S1079R;N1080S;E1083N)
# Procedure, shortened: as §1
# PUM1 PUF domain R3-SME = PUM1 PUF domain R3-SME (Homo sapiens, UniProt Q14671 828-1176, C935S;R936M;Q939E)
# Procedure, shortened: as §1
sequence,measurement,setting,value
GGCUAGAACUAGUGGAUCCCCCGGCGCCCGGCGGCUCGAGCCCGGGUAAGUGUAAAUCGUCUGCAUGCCGCCGGGCGCCAUGCCUGCAGGUCGACUCUAGAAAACAUG,binding signal,PUM1 PUF domain R1-TMR,2.55 log2 enrichment (interaction score)
same,binding signal,PUM1 PUF domain R1-GCR,2.53 log2 enrichment (interaction score)
GGCUAGAACUAGUGGAUCCCCCGGCGCCCGGCGGCUCGAGCCCGGGUAAGCGUAAAUAGUCUGCAUGCCGCCGGGCGCCAUGCCUGCAGGUCGACUCUAGAAAACAUG,binding signal,PUM1 PUF domain R8-RHI,5.37 log2 enrichment (interaction score)
GGCUAGAACUAGUGGAUCCCCCGGCGCCCGGCGGCUCGAGCCCGGGUAAGUGUCAAUAGUCUGCAUGCCGCCGGGCGCCAUGCCUGCAGGUCGACUCUAGAAAACAUG,binding signal,PUM1 PUF domain R5-RGP,2.99 log2 enrichment (interaction score)
same,binding signal,PUM1 PUF domain R5-FKR,3.62 log2 enrichment (interaction score)
same,binding signal,PUM1 PUF domain R5-KND,3.62 log2 enrichment (interaction score)
GGCUAGAACUAGUGGAUCCCCCGGCGCCCGGCGGCUCGAGCCCGGGUAAGUGAAAAUAGUCUGCAUGCCGCCGGGCGCCAUGCCUGCAGGUCGACUCUAGAAAACAUG,binding signal,PUM1 PUF domain R6-VYG,5.61 log2 enrichment (interaction score)
GGCUAGAACUAGUGGAUCCCCCGGCGCCCGGCGGCUCGAGCCCGGGUAAGUGUAAAUAGUCUGCAUGCCGCCGGGCGCCAUGCCUGCAGGUCGACUCUAGAAAACAUG,binding signal,PUM1 PUF domain R6-VYG,1.61 log2 enrichment (interaction score)
GGCUAGAACUAGUGGAUCCCCCGGCGCCCGGCGGCUCGAGCCCGGGUAAGUGUAAAUUGUCUGCAUGCCGCCGGGCGCCAUGCCUGCAGGUCGACUCUAGAAAACAUG,binding signal,PUM1 PUF domain R1-GCR,1.58 log2 enrichment (interaction score)
GGCUAGAACUAGUGGAUCCCCCGGCGCCCGGCGGCUCGAGCCCGGGUAAGUGUUAAUAGUCUGCAUGCCGCCGGGCGCCAUGCCUGCAGGUCGACUCUAGAAAACAUG,binding signal,PUM1 PUF domain R5-FKR,2.17 log2 enrichment (interaction score)
GGCUAGAACUAGUGGAUCCCCCGGCGCCCGGCGGCUCGAGCCCGGGUAAGUCUAAAUAGUCUGCAUGCCGCCGGGCGCCAUGCCUGCAGGUCGACUCUAGAAAACAUG,binding signal,PUM1 PUF domain R7-RSN,1.34 log2 enrichment (interaction score)
GGCUAGAACUAGUGGAUCCCCCGGCGCCCGGCGGCUCGAGCCCGGGUAAGUUUAAAUAGUCUGCAUGCCGCCGGGCGCCAUGCCUGCAGGUCGACUCUAGAAAACAUG,binding signal,PUM1 PUF domain R7-RSN,3.1 log2 enrichment (interaction score)
GGCUAGAACUAGUGGAUCCCCCGGCGCCCGGCGGCUCGAGCCCGGGUAAGUGUAAGUAGUCUGCAUGCCGCCGGGCGCCAUGCCUGCAGGUCGACUCUAGAAAACAUG,binding signal,PUM1 PUF domain R3-SME,3.43 log2 enrichment (interaction score)
